# Source: ChEMBL document CHEMBL1961873, “Compounds: GSK PKIS; Assays: Nanosyn kinase panel” (2012)
# Tests used:
# [1] = target: Sphingosine kinase 1 (Homo sapiens) (UniProt Q9NYA1); details: at 1 µM;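 also: mean SPHK1 inhibition value reported from the GSK PKIS kinase panel screen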
# [2] = target: T1, Sphingosine kinase 2 (Homo sapiens) (UniProt Q9NRA0); details: at 0.1 µM;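 also: values reported as mean percent inhibition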
# T1 sequence (whole entry): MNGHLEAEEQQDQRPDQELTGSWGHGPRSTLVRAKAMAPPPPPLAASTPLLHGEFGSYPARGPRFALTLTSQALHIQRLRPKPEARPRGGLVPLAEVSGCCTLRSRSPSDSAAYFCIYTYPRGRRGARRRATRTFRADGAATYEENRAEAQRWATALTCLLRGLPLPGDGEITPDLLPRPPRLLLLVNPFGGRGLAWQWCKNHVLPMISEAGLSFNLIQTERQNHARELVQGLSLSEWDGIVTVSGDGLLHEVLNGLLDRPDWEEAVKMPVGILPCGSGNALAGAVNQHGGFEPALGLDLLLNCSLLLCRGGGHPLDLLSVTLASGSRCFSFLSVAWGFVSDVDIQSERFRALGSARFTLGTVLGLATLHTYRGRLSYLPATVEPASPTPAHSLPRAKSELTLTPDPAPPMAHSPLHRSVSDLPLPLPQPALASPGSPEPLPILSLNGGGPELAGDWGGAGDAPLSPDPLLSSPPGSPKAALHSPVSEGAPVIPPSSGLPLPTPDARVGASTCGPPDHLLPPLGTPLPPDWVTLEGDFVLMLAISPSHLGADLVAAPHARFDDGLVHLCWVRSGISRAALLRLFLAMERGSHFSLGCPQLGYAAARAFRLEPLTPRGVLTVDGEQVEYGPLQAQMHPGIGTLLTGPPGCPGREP
# [3] = target: Casein kinase II subunit alpha (Homo sapiens) (UniProt P68400); details: at 0.1 µM
# [4] = target: Casein kinase II subunit alpha (Homo sapiens) (UniProt P68400); details: at 1 µM
# [5] = target: T2, Inhibitor of nuclear factor kappa-B kinase subunit alpha (Homo sapiens) (UniProt O15111); details: at 0.1 µM
# T2 sequence (whole entry): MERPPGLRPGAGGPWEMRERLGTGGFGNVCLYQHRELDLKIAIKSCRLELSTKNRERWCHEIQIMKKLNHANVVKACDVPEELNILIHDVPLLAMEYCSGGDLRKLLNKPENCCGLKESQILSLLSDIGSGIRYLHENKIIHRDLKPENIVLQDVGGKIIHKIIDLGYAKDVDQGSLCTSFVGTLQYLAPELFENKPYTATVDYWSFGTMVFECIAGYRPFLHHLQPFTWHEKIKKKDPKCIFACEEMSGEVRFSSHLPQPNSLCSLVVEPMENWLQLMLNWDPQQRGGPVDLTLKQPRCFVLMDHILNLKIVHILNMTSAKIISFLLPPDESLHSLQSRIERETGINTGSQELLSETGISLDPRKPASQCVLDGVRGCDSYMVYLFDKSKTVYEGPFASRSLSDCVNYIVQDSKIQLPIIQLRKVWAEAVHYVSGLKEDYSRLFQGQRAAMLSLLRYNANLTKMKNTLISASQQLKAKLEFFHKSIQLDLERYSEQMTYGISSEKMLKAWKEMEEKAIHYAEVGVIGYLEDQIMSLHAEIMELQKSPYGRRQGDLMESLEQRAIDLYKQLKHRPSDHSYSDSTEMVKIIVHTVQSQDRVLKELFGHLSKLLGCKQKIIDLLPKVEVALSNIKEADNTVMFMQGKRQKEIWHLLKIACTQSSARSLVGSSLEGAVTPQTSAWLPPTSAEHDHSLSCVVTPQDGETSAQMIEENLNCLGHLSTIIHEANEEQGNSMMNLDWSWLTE
# [6] = target: T2, Inhibitor of nuclear factor kappa-B kinase subunit alpha (Homo sapiens); details: at 1 µM
# [7] = target: T3, Inhibitor of nuclear factor kappa-B kinase subunit beta (Homo sapiens) (UniProt O14920); details: at 0.1 µM
# T3 sequence (whole entry): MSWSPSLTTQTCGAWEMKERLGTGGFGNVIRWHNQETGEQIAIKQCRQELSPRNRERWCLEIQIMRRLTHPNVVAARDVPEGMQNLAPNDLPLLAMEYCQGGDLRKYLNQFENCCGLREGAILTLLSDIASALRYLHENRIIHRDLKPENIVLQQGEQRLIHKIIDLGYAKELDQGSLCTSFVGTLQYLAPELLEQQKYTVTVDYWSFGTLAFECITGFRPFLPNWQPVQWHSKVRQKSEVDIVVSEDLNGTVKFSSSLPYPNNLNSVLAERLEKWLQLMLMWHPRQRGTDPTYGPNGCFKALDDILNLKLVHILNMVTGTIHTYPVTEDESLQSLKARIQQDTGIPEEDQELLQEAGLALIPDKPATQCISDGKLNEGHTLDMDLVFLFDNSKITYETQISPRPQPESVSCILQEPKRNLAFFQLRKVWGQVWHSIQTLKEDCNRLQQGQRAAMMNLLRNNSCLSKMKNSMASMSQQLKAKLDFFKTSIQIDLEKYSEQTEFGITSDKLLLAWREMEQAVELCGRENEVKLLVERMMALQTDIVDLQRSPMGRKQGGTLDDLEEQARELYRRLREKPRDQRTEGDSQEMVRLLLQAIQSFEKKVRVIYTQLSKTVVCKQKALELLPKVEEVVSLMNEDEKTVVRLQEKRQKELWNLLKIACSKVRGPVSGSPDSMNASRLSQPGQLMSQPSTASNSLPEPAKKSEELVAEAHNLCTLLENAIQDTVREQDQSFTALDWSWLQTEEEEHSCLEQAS
# [8] = target: T3, Inhibitor of nuclear factor kappa-B kinase subunit beta (Homo sapiens); details: at 1 µM
# [9] = target: T4, Inhibitor of nuclear factor kappa-B kinase subunit epsilon (Homo sapiens) (UniProt Q14164); details: at 0.1 µM
# T4 sequence (whole entry): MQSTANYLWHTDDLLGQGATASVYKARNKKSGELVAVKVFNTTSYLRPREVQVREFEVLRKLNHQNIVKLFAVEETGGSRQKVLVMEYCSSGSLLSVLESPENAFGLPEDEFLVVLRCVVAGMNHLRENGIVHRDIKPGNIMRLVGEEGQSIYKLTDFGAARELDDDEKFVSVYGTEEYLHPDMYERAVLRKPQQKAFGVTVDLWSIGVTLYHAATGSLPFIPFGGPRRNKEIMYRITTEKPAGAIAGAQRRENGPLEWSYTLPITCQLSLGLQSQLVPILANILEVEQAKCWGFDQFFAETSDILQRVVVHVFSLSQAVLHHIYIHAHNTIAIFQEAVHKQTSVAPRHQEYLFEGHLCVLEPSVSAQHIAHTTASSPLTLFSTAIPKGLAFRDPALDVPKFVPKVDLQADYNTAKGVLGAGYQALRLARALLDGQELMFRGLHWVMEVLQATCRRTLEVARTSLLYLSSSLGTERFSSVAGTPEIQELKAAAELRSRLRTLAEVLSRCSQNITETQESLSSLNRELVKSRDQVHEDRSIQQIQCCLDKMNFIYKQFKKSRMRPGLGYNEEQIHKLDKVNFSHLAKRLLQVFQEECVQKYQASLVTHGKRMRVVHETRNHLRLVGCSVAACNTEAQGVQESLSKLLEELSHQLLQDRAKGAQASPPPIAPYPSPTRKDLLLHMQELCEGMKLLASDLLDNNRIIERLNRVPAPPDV
# [10] = target: T4, Inhibitor of nuclear factor kappa-B kinase subunit epsilon (Homo sapiens); details: at 1 µM
# [11] = target: T5, Serine/threonine-protein kinase Nek1 (Homo sapiens) (UniProt Q96PY6); details: at 0.1 µM
# T5 sequence (whole entry): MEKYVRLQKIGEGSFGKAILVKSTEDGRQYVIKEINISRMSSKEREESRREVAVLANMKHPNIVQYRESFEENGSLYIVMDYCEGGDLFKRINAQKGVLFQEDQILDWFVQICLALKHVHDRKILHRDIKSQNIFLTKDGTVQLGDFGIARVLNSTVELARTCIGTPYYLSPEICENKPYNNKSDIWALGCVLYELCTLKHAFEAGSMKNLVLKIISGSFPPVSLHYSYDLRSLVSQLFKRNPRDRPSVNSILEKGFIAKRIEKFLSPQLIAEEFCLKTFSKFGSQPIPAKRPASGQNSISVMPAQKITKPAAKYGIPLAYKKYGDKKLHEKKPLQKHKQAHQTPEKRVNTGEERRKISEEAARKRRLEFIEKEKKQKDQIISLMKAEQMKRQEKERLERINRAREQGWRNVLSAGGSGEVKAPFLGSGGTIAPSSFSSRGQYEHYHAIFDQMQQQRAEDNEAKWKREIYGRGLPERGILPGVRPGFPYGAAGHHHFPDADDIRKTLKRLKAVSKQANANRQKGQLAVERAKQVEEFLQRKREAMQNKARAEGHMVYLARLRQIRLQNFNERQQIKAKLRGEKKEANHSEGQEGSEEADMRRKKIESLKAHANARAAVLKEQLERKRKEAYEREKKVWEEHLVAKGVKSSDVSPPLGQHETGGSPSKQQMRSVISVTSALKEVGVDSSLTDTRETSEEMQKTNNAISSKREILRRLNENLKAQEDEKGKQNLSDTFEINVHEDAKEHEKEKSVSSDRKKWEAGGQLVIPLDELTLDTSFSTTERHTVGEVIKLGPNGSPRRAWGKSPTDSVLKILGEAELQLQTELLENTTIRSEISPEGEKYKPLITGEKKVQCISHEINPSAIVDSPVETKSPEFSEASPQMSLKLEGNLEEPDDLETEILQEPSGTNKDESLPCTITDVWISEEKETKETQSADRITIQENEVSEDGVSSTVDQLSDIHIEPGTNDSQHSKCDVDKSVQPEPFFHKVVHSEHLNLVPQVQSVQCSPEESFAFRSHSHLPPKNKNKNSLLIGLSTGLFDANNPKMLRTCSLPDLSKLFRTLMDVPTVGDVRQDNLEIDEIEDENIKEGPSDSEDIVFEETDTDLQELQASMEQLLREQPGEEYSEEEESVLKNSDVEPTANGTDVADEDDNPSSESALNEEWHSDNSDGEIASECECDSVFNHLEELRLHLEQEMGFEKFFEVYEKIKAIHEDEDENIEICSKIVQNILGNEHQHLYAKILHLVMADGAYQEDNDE
# [12] = target: T5, Serine/threonine-protein kinase Nek1 (Homo sapiens); details: at 1 µM
# [13] = target: T6, Serine/threonine-protein kinase Nek2 (Homo sapiens) (UniProt P51955); details: at 0.1 µM
# T6 sequence (whole entry): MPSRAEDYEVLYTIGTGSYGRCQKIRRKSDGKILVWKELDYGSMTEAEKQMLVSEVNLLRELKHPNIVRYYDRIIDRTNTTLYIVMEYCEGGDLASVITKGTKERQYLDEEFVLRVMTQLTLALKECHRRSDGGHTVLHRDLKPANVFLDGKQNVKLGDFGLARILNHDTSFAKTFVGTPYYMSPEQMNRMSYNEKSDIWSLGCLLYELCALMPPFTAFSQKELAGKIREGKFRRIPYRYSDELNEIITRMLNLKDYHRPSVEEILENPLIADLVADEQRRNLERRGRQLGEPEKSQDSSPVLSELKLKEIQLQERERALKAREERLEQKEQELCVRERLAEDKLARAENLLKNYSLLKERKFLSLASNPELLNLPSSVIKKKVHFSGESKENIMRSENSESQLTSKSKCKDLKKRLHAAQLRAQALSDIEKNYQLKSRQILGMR
# [14] = target: T6, Serine/threonine-protein kinase Nek2 (Homo sapiens); details: at 1 µM
# [15] = target: Serine/threonine-protein kinase Nek6 (Homo sapiens) (UniProt Q9HC98); details: at 0.1 µM
# [16] = target: Serine/threonine-protein kinase Nek6 (Homo sapiens) (UniProt Q9HC98); details: at 1 µM
# [17] = target: Serine/threonine-protein kinase Nek7 (Homo sapiens) (UniProt Q8TDX7); details: at 0.1 µM
# [18] = target: Serine/threonine-protein kinase Nek7 (Homo sapiens) (UniProt Q8TDX7); details: at 1 µM
# [19] = target: T7, Serine/threonine-protein kinase Nek9 (Homo sapiens) (UniProt Q8TD19); details: at 0.1 µM;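 also: reported value is the mean percent inhibition of NEK9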
# T7 sequence (whole entry): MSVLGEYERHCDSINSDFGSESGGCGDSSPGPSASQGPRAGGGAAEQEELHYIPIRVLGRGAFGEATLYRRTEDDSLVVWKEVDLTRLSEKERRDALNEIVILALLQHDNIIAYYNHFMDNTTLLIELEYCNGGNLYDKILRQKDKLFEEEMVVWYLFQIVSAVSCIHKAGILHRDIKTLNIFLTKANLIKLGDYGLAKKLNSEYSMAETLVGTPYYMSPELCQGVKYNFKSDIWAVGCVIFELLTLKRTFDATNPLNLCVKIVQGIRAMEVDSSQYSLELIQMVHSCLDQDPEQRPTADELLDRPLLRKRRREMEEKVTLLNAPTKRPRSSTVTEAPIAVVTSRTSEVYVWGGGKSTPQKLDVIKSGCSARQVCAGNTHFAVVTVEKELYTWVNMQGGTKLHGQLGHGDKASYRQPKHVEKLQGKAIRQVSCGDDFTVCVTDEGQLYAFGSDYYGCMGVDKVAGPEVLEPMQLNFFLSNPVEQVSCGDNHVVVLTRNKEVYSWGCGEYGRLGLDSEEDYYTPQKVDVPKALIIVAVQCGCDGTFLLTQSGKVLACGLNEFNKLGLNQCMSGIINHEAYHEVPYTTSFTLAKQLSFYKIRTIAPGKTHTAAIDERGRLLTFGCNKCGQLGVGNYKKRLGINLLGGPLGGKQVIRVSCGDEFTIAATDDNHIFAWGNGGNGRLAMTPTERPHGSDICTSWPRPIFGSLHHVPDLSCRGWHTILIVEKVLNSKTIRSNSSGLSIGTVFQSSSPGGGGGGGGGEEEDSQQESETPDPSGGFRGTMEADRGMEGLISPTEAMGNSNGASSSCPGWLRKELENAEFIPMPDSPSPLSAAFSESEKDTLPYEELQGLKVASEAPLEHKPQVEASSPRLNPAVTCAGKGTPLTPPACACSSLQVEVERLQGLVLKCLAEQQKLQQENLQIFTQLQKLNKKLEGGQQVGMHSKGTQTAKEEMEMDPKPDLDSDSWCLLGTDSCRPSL
# Sequence of Serine/threonine-protein kinase Nek7 (Homo sapiens) (Q8TDX7 whole entry, looked up): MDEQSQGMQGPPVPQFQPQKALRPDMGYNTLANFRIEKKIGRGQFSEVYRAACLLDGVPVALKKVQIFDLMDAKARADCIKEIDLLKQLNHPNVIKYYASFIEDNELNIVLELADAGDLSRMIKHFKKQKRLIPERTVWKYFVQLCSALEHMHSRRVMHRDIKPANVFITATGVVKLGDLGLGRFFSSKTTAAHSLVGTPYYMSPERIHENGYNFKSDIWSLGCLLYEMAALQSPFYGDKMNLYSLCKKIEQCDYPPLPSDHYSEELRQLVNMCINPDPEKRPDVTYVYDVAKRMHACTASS
# Sequence of Serine/threonine-protein kinase Nek6 (Homo sapiens) (Q9HC98 whole entry): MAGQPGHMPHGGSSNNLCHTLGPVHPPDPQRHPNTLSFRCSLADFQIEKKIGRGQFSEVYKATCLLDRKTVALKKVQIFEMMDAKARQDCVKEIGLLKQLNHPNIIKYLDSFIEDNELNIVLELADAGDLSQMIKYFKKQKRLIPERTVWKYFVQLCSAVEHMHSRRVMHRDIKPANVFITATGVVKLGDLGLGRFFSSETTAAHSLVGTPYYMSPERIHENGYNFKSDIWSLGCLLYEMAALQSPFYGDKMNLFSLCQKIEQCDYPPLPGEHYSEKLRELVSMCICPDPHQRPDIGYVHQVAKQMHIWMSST
# Sequence of Casein kinase II subunit alpha (Homo sapiens) (P68400 whole entry, looked up): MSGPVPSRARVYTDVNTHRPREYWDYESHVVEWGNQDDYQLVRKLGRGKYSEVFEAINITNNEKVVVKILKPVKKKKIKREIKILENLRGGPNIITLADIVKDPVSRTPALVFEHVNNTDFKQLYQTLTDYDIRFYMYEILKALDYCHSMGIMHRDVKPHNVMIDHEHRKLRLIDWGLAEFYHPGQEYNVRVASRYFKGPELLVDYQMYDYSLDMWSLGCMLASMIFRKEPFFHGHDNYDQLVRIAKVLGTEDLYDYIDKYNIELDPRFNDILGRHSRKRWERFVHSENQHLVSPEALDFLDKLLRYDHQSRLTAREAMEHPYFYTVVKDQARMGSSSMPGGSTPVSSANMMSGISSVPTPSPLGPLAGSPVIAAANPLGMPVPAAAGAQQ
# Sequence of Sphingosine kinase 1 (Homo sapiens) (Q9NYA1 whole entry): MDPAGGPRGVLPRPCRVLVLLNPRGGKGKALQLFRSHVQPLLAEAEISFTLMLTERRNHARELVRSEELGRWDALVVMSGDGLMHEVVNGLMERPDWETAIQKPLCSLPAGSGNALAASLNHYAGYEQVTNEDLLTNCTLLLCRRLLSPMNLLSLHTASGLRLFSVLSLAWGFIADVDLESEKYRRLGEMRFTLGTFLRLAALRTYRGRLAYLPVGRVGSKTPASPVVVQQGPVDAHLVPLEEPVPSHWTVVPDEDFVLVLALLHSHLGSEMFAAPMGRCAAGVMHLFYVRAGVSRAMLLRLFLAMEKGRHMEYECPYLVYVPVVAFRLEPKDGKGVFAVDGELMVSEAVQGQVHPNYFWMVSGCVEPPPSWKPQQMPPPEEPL
structure (smiles),measurement,setting,value
[O-][S+]1CCN(Cc2ccc(-c3ccc4ncnc(Nc5ccc(OCc6ccccc6)c(F)c5)c4c3)o2)CC1,inhibition,[1],-3.44%
same,inhibition,[2],0.02%
same,inhibition,[3],-1.48%
same,inhibition,[4],1.56%
same,inhibition,[5],1.7%
same,inhibition,[6],1.1%
same,inhibition,[7],4.51%
same,inhibition,[8],-0.14%
same,inhibition,[9],3.11%
same,inhibition,[10],1.45%
same,inhibition,[11],1.95%
same,inhibition,[12],2.41%
same,inhibition,[13],3.45%
same,inhibition,[14],3.23%
same,inhibition,[15],1.87%
same,inhibition,[16],-0.69%
same,inhibition,[17],2.33%
same,inhibition,[18],2.07%
same,inhibition,[19],5.9%
